MIN6 prolif-1 – inducers of MIN6 beta-cell proliferation, primary screen, ATP luminescence, uHTS. MIN6 cells proliferation, ATPlite luminescence, 48 h; cells starved in 0.2% serum; 100% = growth in 10% serum. hit rate 0.29% among 330,000. proliferation, % at 10 µM. AID 2380, 2010;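 active = compounds whose signal lies at least 3.5 SD above the mean of all wells on their plate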;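 also: 0% = DMSO-treated cells in low-serum medium and 100% = 10% serum control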
H9c2 TAG inh – inhibitors of triacylglycerol accumulation, primary screen, cell-based, uHTS, fluorescence, H9c2; H9c2 cells, Nile Red lipid (TAG) fluorescence; cells loaded with 200 µM oleic acid; hit rate 0.66% among 230,000; AID 651582, 2012; inhibition, % at 12.5 µM;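 active = pattern-corrected inhibition of lipid staining of at least 50% with the nuclear-stain viability signal not falling by more than 50%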;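 also: 0% = DMSO wells and 100% = triacsin C control wells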
CHT PAM – CHT positive allosteric modulators, primary screen, cell-based, membrane potential dye, choline EC20. hit rate 0.49% among 310,000. High affinity choline transporter 1 (Homo sapiens), Q9GZV3. B-score at 10 µM. CHT-expressing cells; stronger effect = higher value; LV-AA mutant CHT in HEK293 cells;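 active = initial fluorescence not abnormally high and integrated response B-score, plate-corrected, over 3 SD above library mean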
Target sequence (Q9GZV3 whole entry, looked up): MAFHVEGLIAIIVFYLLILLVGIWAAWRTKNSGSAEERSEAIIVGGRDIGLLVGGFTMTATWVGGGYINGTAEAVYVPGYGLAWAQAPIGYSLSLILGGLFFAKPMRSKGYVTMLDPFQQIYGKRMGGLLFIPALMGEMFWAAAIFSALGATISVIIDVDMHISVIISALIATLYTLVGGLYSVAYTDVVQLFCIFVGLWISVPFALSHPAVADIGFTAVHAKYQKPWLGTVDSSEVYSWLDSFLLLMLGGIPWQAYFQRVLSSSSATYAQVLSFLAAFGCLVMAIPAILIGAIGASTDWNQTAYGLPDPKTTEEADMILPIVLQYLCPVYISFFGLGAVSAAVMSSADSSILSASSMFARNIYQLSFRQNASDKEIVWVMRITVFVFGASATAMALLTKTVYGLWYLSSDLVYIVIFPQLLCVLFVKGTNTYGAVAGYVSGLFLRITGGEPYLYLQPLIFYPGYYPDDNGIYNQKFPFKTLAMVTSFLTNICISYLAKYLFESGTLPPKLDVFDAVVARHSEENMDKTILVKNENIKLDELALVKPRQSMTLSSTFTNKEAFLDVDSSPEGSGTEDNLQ
CHT inh – inhibitors of human choline transporter CHT; CHT-expressing cells, membrane potential dye, choline response; stronger effect = lower value; B-score at 10 µM; hit rate 0.86% among 310,000; AID 488975, 2010;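 active = B-score over 3 SD under the library average, and starting fluorescence ratio not unusually high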;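 also: choline stimulus applied at its EC90 after an EC20 pre-addition; B-score computed on integrated fluorescence ratio after choline addition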
MIN6 prolif-2 – inducers of beta-cell proliferation in MIN6, confirmation, MIN6 cells, mouse. shares compounds with MIN6 prolif-1. ATPlite luminescence, 48 h; cells kept in 0.2% serum; scaled between 0.2% and 10% serum. proliferation increase, % at 50 µM. 920 tested, under 10 active. AID 463095, 2010;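 active = proliferation increase above 40% at any of the four tested concentrations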
* = called active by the depositor; i = inactive; x = no result shown. A selection: hits, their analogues and other compounds. The true share with any hit is near 1.7%.

SMILES	MIN6 prolif-1	H9c2 TAG inh	CHT PAM	CHT inh	MIN6 prolif-2
COCCCNC(=O)CN(c1ccc(F)cc1)S(=O)(=O)c1ccc2c(c1)OCCO2	6.0*	x	i	i	-1
Cc1cccc(CN2C(=O)/C(=C\c3ccc(C(=O)NCCN4CCOCC4)cc3)Sc3ccccc32)c1	0	x	i	i	x
COc1ccc(NC(=O)N(C)[C@H]2C[C@H]3c4[nH]c5ccc(-c6ccc(OC)cc6)cc5c4CCN3C[C@H]2[C@H](C)O)cc1	x	34	x	x	x
COc1cccc(/C=N/n2c(C3CCCCC3)n[nH]c2=S)c1	6.9*	x	i	i	-6
CC(=O)C1=C(O)C(=O)N(Cc2ccccc2)C1c1ccc(N(C)C)cc1 (centres undefined)	6.1*	x	i	i	0
CN(C)S(=O)(=O)c1cccc(NC(=O)COC(=O)CCc2nc3ccccc3s2)c1	6.7*	-5	i	i	5
Cc1nnc(SCc2nc3ccccc3[nH]2)s1	-3	x	i	i	x
O=C(CSc1nc2ccccc2c(=O)n1Cc1ccco1)c1ccccc1	-2	x	i	i	x
CCc1ccc(OCC(=O)Nc2ccc(N3CCN(S(C)(=O)=O)CC3)cc2)cc1	-4	-11	i	i	x
CCOc1ccccc1NC(=O)COC(=O)c1c(CC)noc1C	6	5	x	x	x
CC1(c2ccc3c(c2)OCO3)NC(=O)N(CC(=O)Nc2ccccc2[N+](=O)[O-])C1=O (centres undefined)	14*	-6	x	x	0
Brc1nnc2n1-c1ccccc1Sc1ccccc1-2	5.6*	-2	i	i	-6
Cc1ccccc1N=Nc1c(N)n[nH]c1N	7.2*	5	i	i	-4
O=C(Nc1cccc(S(=O)(=O)N2CCCCC2)c1)c1ccccn1	3	-29	i	i	x
CCOC(=O)c1c(C)[nH]c(C)c1C(=O)COC(=O)[C@@H](NC(=O)c1ccccc1OCC)C(C)C	7.4*	x	i	i	-6
O=C(NCc1ccco1)C(c1ccco1)N(Cc1cccs1)C(=O)Cn1nnc2ccccc21 (centres undefined)	8.0*	5	i	i	0
CC(/C=N/n1c(-c2cccnc2)n[nH]c1=S)=C\c1ccccc1	0	x	i	i	x
CC(C)n1c(N2CCN(C(=O)NCc3ccccc3)CC2)nc2ccccc21	8.4*	-7	i	i	-3
CC(Sc1ccc(S(=O)(=O)N2CCN(C)CC2)cn1)C(=O)Nc1cccc(Cl)c1Cl (centres undefined)	x	5	x	x	x
CCn1cc(S(=O)(=O)NCCc2ccc(OC)c(OC)c2)cn1	-4	1	i	i	x
O=C(N/N=C/c1ccccn1)c1ccc2nc[nH]c2c1	7.8*	3	i	i	1
O=C(Cn1nnc2ccccc21)NNC(=O)c1ccccc1	-4	9	i	i	x
COc1cccc(CN2CCN(Cc3ccc(O)cc3)CC2CCO)c1 (centres undefined)	3	6	i	i	x
COc1cc2c(cc1OC)CN(C(=O)c1sccc1C)CC2	5.1*	7	i	i	0
Cc1ccc(S(=O)(=O)N(C)C)cc1NC(=O)COC(=O)c1n[nH]c(=O)c2ccccc12	11*	-4	i	i	1
SMILES	MIN6 prolif-1	H9c2 TAG inh	CHT PAM	CHT inh	MIN6 prolif-2
COc1ccc(NC(=O)CCCNC(=O)c2ccc(Cl)cc2)cc1S(=O)(=O)N1CCCCC1	x	-3	x	x	x
CCOC(=O)c1c(S(=O)(=O)NCC(=O)Nc2ccc(OC)cc2)c(C)n(C)c1C	13*	x	i	i	-2
COc1ccccc1-c1csc(C(NC(C)=O)c2ccc(F)c(F)c2)n1 (centres undefined)	x	15	x	x	x
COC(=O)c1nn(-c2ccccc2)c(Sc2ccc(OC)cc2)c1/C=N/O	6.5*	x	i	i	-4
O=C(CN1C(=O)NC(c2ccccc2)(c2ccccc2)C1=O)N1CCOCC1	-1	15	x	x	x
CCc1ccc(NC(=O)N2CCN(C(=O)C3CCCO3)CC2)cc1 (centres undefined)	-1	4	i	i	x
c1ccc(-c2ccnc3ncnn23)nc1	0	-10	i	i	x
COc1ccccc1N1CCN(C(=O)C2CCCN(c3ncnc4c3nc3n4CCCCC3)C2)CC1 (centres undefined)	7	x	i	i	x
C=C[C@@]1(C)CC(=O)[C@]2(O)[C@@]3(C)[C@@H](O)CCC(C)(C)[C@@H]3[C@H](O)[C@H](OC(C)=O)[C@@]2(C)O1	17*	-5	i	-6.4*	6
O=C(COc1ccccc1)Nc1ccc(-c2ccc(N3CCOCC3)nn2)cc1	0	7	i	i	x
Cc1ccc2nc(SCC(=O)Nc3cc(C)on3)nc(=O)n2c1	-1	3	i	i	x
CCNC(=O)CSc1nnc(-c2ccccc2Br)n1-c1cccc(C(F)(F)F)c1	0	7	i	i	x
CCCCN1C(=O)C(CC(=O)NC2CCCCC2)CC(C(=O)N(C)C)=C1C (centres undefined)	x	10	x	x	x
COCCNC(=O)C(c1ccc(F)cc1)N(Cc1cccs1)C(=O)CCC(=O)Nc1ccccn1 (centres undefined)	5.5*	x	i	i	-2
CCOc1ncccc1C(=O)OC(C)C(=O)Nc1ccc(Cl)cn1 (centres undefined)	13*	-6	x	x	-1
Nc1ccc[n+](Cc2ccccn2)c1	4.9*	9	i	i	1
O=C(c1cc([N+](=O)[O-])ccc1N1CCOCC1)N1CCN(S(=O)(=O)c2ccc(F)cc2)CC1	11*	-5	i	i	0
CCC(Cc1ccccc1)NC(=O)C1=C(C)C(=O)OC12CCC(C)CC2 (centres undefined)	7.7*	x	i	i	-3
C[n+]1ccccc1/C=C/c1ccccc1Cl	-2	-3	i	i	x
Cn1ncc(Cl)c1C(=O)NC1CCCC1	4	-2	i	i	x
C=CCn1c(Cc2c(C)[nH]c3ccccc23)nnc1SCC(=O)NCc1ccc(F)cc1	6.9*	-3	i	i	-5
CC1CC(C)CN(c2nc(N(C)c3ccccc3)nc(N)c2[N+](=O)[O-])C1 (centres undefined)	-5	2	i	i	x
CN1C(=O)c2cccc3c(Cl)ccc(c23)C1=O	6.9*	x	i	i	-1
CCCc1nc(Cl)c(C#N)c2c1CCCC2	9.0*	-25	i	i	7
CCc1ccc(NC(=O)c2noc3c2CCc2ccccc2-3)cc1	7.2*	16	i	i	-1
SMILES	MIN6 prolif-1	H9c2 TAG inh	CHT PAM	CHT inh	MIN6 prolif-2
Cc1ccccc1S(=O)(=O)N(C)C[C@@H]1OCc2cn(nn2)CCCC(=O)N([C@H](C)CO)C[C@H]1C	x	2	x	x	x
O=C(NCc1nc2ccccc2[nH]1)C1=C[C@H](c2coc3ccccc3c2=O)C[C@H](OCc2ccc(CO)cc2)O1	-7	8	i	i	x
CC(C)(C)NC(=O)C12CC3CC(CC(Cl)(C3)C1)C2	8.0*	x	i	i	-2
CCN1CCN(C(=O)Cn2ncc3ccsc3c2=O)CC1	9.8*	x	i	i	2
CCOC(=O)C1CCN(C(=O)CC(NS(=O)(=O)c2ccc(OC)cc2)C(C)C)CC1 (centres undefined)	6.2*	26	i	i	2
CCOC(=O)c1c(-c2cccs2)csc1NC(C)=O	13*	4	i	i	-6
